In PubChem BioAssay one finds composite z-score, z-score and composite Z-score data, which are given here for 5 molecules.

Each structure is given as a SMILES string. Calls of active or inactive are those of the source.

Test [1] concerns Human papillomavirus type 1a protein E7 (residues 44-93). Nature of the test: small molecules binding HPV E7 44-93 – biochemical, small-molecule microarray, residues 44-93, 635 nm fluorescence, primary screen (AID 1108).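 Also: E7 fragment applied at 1 µg/mL in TBST for 1 h at 4 C; score combines spot fluorescence with its signal to noise ratio.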 The conditions noted are these: fluorescence 635 nm, higher = more signal.
Test [2] in a line: hepatitis C replication reporter changes, two-sided – Huh7 cells, luciferase reporter, HCV replication inhibitor project, primary screen (AID 1109).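 Also: huh7 hepatoma cells harbouring a luciferase neomycin HCV replicon reporter; luciferase luminescence as measure of HCV replicon replication; test concentration not given here.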 The conditions noted are these: Huh7 HCV replicon luciferase reporter, 48 h; higher = more signal.
Test [3] addresses Left-right determination factor 2 (Homo sapiens) (UniProt O00292). Nature of the test: small molecules binding LEFTY2 protein – biochemical, small-molecule microarray, 635 nm fluorescence scan, primary screen (AID 1110). The conditions noted are these: higher = more signal.
Test [4] concerns the target Calmodulin-1 (Homo sapiens) (UniProt P0DP23). Nature of the test: small molecules binding calmodulin-1 with EGTA – biochemical, small-molecule microarray, Cy5-labelled CALM1, profiling panel (AID 1111).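 Also: labelled calmodulin applied in Tris saline Tween buffer holding calcium plus EGTA and DTT.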 The conditions noted are these: Cy5-CALM1 binding fluorescence, higher = more signal.
The target is the same in test [5]. Nature of the test: small molecules binding Ca-loaded calmodulin-1 – biochemical, small-molecule microarray, Cy5-labelled CALM1, plus calcium, artefact control for SMM control-protein annotation, profiling panel (AID 1112).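 Also: score merges spot fluorescence with signal to noise from triplicate slides.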 Particulars: Cy5-CALM1 binding fluorescence, higher = more signal.
Test [6] in a line: probe aWnt5a binding to arrayed compounds – biochemical, biotinylated probe, 635/667 nm fluorescence, primary screen (AID 1113).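 Also: score merges 667 nm fluorescence intensity with signal-to-noise per printed feature.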 Particulars: small-molecule microarray, higher = more signal.
Test [7] in a line: probe aShh binding to arrayed compounds – biochemical, biotinylated probe, 635/667 nm fluorescence, primary screen (AID 1114).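 Also: probe is biotin-labelled aShh protein from a stem cell growth factor screen; measures binding of labelled protein to compounds printed on the slide; score merges feature fluorescence at 667 nm with signal-to-noise.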 Particulars: small-molecule microarray, higher = more signal.
The nature of test [8]: probe aNog binding to arrayed compounds – biochemical, biotinylated probe, 635/667 nm fluorescence, primary screen (AID 1115).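 Also: probe is biotinylated aNog protein used at 0.15 µg/mL for 1 h at 4 C; z-score combines 667 nm fluorescence of each spot with its signal to noise.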 Particulars: small-molecule microarray, higher = more signal.
Test [9] concerns the target Torsin-1A-interacting protein 1 (Homo sapiens) (UniProt Q5JTV8). Nature of the test: compound microarray binding of lysate hLAP1 – cell lysate, small-molecule microarray, COS7 lysate, 635/667 nm fluorescence, primary screen (AID 1116). The conditions noted are these: 635 nm fluorescence, higher = more signal.
Test [10] deals with Alpha-bungarotoxin (Bungarus multicinctus) (UniProt P60615). Nature of the test: compounds binding labelled alpha-BTX control protein – biochemical, small-molecule microarray, Alexa647 label, 635/667 nm fluorescence, artefact control for SMM control protein annotation, profiling panel (AID 1117). The conditions noted are these: alpha-BTX-A647 binding fluorescence, higher = more signal.

In the next test the target is Albumin (Bos taurus) (UniProt P02769). Nature of the test: compounds binding labelled BSA control protein – biochemical, small-molecule microarray, Alexa647 label, 635/667 nm fluorescence, artefact control for SMM control protein annotation, profiling panel (AID 1118).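 Also: score merges 667 nm emission intensity and signal-to-noise per printed compound spot.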 Particulars: BSA-A647 binding, fluorescence 635 nm, higher = more signal.
The nature of test [11]: probe aXIP binding to arrayed compounds – biochemical, NeuroSMM set, 635/667 nm fluorescence, primary screen (AID 1119).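 Also: probe is the protein aXip251-270 applied at 1 µg/mL to compound-printed slides; binding of probe to printed compounds measured as 667 nm fluorescence plus signal to noise.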 The conditions noted are these: small-molecule microarray, higher = more signal, called active from +8 up or from −8 down.
Test [12] in a line: probe aNOTCH3 binding on compound microarray – biochemical, small-molecule microarray, 635/667 nm fluorescence, primary screen (AID 1120).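 Also: probe is a biotin-tagged antibody raised against NOTCH3 rather than NOTCH3 protein; score merges spot fluorescence near 667 nm with spot signal to noise.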 The conditions noted are these: higher = more signal.
Test [13] can be described thus: probe aNOTCH2 binding on compound microarray – biochemical, small-molecule microarray, 635/667 nm fluorescence, primary screen (AID 1121).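 Also: score merges feature fluorescence read at 667 nm with its signal to noise.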 Particulars: higher = more signal.
Test [14] deals with Carbonic anhydrase 2 (Homo sapiens) (UniProt P00918). Nature of the test: compounds binding carbonic anhydrase 2 – biochemical, small-molecule microarray, Alexa647-labelled CAII, profiling panel (AID 1122). Particulars: CAII-A647 binding fluorescence, higher = more signal.
A short description of test [15]: COS7 lysate on small-molecule microarray, probe aHis, 635 nm (AID 1123).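 Also: z-score combines 667nm fluorescence intensity with signal-to-noise per printed compound spot.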 Particulars: COS7 cell lysate, fluorescence, higher = more signal.
A short description of test [16]: probe aLAP1 signal on lysate-treated microarray – cell lysate, small-molecule microarray, COS7 lysate, primary screen (AID 1124).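 Also: lysate comes from COS7 cells expressing LAP1 and is applied at 0.3 µg/mL; score merges spot fluorescence near 667 nm with signal-to-noise over triplicate slides.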 Particulars: probe aLAP1, fluorescence, higher = more signal.
The next test concerns Sam68 (KHDRBS1). Nature of the test: compounds binding KHDRBS1 protein – biochemical, small-molecule microarray, 635 nm fluorescence, primary screen (AID 1125).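 Also: score merges 667 nm channel intensity with signal to noise over triplicate slides.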 The conditions noted are these: higher = more signal.
Test [17] concerns Chordin-like protein 2 (CHRDL2). Nature of the test: compounds binding chordin-like 2 – biochemical, small-molecule microarray, 635 nm fluorescence, primary screen (AID 1126).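 Also: printed compound slides probed with Chrdl2 protein at 4 µg/mL for 1 h at 4 C; score merges 667 nm emission intensity with signal to noise over three replicate slides.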 The conditions noted are these: fluorescence 635 nm, higher = more signal.
Test [18] deals with Concanavalin-A (Canavalia ensiformis) (UniProt P02866). Nature of the test: compounds binding concanavalin A lectin – biochemical, small-molecule microarray, Alexa647 label, 635 nm, artefact control for SMM control protein annotation, primary screen (AID 1127).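 Also: z combines 667 nm emission intensity with signal-to-noise across three replicate slides.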 The conditions noted are these: ConA-A647 binding fluorescence, higher = more signal.
Concanavalin-A (Canavalia ensiformis), sequence (P02866 whole entry, looked up): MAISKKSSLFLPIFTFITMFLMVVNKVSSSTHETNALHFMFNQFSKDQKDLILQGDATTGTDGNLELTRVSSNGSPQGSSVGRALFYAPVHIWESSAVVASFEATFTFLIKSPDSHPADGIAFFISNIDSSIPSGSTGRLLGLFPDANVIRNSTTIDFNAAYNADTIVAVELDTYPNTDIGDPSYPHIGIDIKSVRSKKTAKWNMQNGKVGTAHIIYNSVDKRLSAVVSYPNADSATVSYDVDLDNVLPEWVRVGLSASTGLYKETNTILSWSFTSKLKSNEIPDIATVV

Alpha-bungarotoxin (Bungarus multicinctus), sequence (P60615 whole entry, looked up): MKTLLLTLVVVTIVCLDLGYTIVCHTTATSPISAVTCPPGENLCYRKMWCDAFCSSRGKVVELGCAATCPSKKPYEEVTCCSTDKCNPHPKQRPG
Left-right determination factor 2 (Homo sapiens), sequence (O00292 whole entry, looked up): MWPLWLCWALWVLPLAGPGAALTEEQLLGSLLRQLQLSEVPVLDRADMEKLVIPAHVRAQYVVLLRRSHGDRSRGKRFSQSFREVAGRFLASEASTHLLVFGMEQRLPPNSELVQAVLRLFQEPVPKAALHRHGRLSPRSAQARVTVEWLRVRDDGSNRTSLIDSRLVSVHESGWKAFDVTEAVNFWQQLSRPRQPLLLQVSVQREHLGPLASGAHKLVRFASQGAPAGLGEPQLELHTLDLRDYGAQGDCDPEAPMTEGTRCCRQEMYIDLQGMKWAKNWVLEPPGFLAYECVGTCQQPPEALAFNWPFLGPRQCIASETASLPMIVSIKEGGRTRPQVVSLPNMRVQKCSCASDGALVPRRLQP
Torsin-1A-interacting protein 1 (Homo sapiens), sequence (Q5JTV8 whole entry, looked up): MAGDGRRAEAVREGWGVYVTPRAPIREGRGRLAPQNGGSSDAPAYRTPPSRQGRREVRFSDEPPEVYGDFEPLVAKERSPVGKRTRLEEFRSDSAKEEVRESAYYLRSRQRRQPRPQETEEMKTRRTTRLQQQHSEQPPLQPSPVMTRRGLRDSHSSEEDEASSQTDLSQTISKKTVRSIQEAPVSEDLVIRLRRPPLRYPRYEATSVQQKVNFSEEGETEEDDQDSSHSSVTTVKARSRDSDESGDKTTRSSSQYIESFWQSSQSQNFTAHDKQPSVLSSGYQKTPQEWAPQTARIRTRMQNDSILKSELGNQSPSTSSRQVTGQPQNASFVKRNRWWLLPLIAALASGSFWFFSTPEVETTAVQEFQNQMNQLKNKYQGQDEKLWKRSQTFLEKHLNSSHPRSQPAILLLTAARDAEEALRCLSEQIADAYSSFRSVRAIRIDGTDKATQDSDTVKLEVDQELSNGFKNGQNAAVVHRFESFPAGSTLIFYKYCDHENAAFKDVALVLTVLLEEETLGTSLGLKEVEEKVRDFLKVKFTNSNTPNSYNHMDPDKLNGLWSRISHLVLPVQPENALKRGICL
Albumin (Bos taurus), sequence (P02769 whole entry, looked up): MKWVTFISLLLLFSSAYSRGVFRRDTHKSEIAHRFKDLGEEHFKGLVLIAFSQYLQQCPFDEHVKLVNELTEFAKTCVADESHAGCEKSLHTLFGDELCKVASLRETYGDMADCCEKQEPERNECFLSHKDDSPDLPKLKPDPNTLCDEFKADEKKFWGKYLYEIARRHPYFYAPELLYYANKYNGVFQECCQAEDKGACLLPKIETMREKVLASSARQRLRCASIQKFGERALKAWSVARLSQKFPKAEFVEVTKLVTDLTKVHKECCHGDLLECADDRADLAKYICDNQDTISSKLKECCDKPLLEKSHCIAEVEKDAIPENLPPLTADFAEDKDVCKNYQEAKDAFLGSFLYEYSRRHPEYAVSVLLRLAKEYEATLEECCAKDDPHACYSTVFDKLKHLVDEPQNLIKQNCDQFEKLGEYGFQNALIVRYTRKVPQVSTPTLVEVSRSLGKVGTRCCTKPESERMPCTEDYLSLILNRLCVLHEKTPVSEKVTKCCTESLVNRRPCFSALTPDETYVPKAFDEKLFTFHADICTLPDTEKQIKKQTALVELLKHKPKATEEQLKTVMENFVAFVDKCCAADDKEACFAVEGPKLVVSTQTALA

Take `COCCOC(=O)N1C(=O)[C@@]2(c3cc(C#CCC(C(=O)OC)C(=O)OC)ccc31)[C@H](C(=O)N1CCCCCCC1)[C@H]1C(=O)O[C@H](c3ccccc3)[C@H](c3ccccc3)N1[C@@H]2c1ccc(O)cc1`: the composite z-score was 1.37 in test [1]; 0.485 in test [3]; 1.1 in [4]; 0.624 in [5]; 0.244 in test [6]; -0.0422 in test [7]. For the same molecule, the composite z-score in test [8] is 2.33; in test [9], 0.166; in test [10], 1.3; in the test with Albumin (Bos taurus), -0.0345; in test [12], 0.996; in test [13] it was 0.222. Further, the composite z-score stood at 0.387 in test [14]; 2.34 in test [15]; 2.4 in [16]; 1.31 with Sam68 (KHDRBS1); 1.29 in test [17]; 0.783 in test [18]. Besides, the z-score in test [2] was -0.586. Besides, in test [11], the composite Z-score was 0.604 (inactive).
`C=CCOC(=O)[C@@H]1[C@H]2C(=O)O[C@H](c3ccccc3)[C@H](c3ccccc3)N2[C@H](c2ccc(OCCOC(=O)[C@@H]3C[C@@H]4C(=O)N5CCC[C@H]5C(=O)N4[C@@H]3c3cccc(OCCO)c3)cc2)[C@@]12C(=O)Nc1ccc(I)cc12`: the composite z-score in [1] is 1.31; in test [3] it was 0.56; in [4], 1.25; in [5], -0.141; in test [6] it was -0.0718; in test [7], -0.264. Also, the composite z-score in [8] was -0.342; in test [9] it was 0.972; in [10], 1.11; in the test with Albumin (Bos taurus) it was 0.226; in [12], -0.055; in test [13] it was -0.101. In addition, the composite z-score was 0.0553 in test [14]; 1.34 in test [15]; 0.167 in test [16]; 1.29 in the test with Sam68 (KHDRBS1); 1 in test [17]; 1.14 in [18]. The z-score in test [2] was -1.01. Also, the composite Z-score in [11] is -0.244 (inactive).
Consider `COC(=O)[C@@]1(Cc2ccc(F)cc2)[C@@H]2[C@@H](CC(=O)[C@H]2CC(=O)C(=O)N2CCCC2)CN1C(=O)c1ccccc1`, for which the composite z-score is 1.43 in [1]; -0.412 in [3]; 2.17 in [4]; 1.01 in test [5]; 0.135 in test [6]; 0.338 in test [7]. Moreover, the composite z-score came out at 2.34 in test [8]; 0.739 in test [9]; 1.03 in test [10]; 1.08 with Albumin (Bos taurus); 0.506 in test [12]; 0.239 in test [13]. Besides, the composite z-score is 0.603 in [14]; 3.17 in [15]; 0.552 in test [16]; 1.3 in the test with Sam68 (KHDRBS1); -0.232 in test [17]; 1.16 in [18]. The z-score in [2] was -2.01. Also, in test [11], the composite Z-score was 0.304 (inactive).
With `NC(=O)[C@H]1[C@@H]2C(=O)O[C@@H](c3ccccc3)[C@@H](c3ccccc3)N2[C@@H](c2ccc(O)cc2)[C@]12C(=O)Nc1ccc(C#CC3(O)CCCCCC3)cc12`, the composite z-score in test [1] was 1.45; in test [3], 0.6; in test [4], 0.861; in [5] it was -0.227; in [6] it was -0.12; in test [7], 0.534. Besides, the composite z-score in [8] is -0.327; in test [9] it was 1.49; in test [10], 1.49; in the test with Albumin (Bos taurus), 0.0474; in [12], 0.205; in test [13] it was -0.0859. In addition, the composite z-score is 0.51 in [14]; 2.63 in [15]; 0.807 in test [16]; 1.29 with Sam68 (KHDRBS1); 0.412 in test [17]; 1.12 in [18]. Further, in test [2], the z-score was -2.61. Besides, in test [11], the composite Z-score is 0.467 (inactive).
Regarding `C=CC[C@@]1(C(=O)NCCN2CCOCC2)N=C(c2ccc(OCCCO)cc2)O[C@@H]1c1ccccc1`, the composite z-score was 1.46 in test [1]; 0.902 in test [3]; -0.0984 in [4]; -0.0501 in [5]; 0.0873 in [6]; -0.0093 in test [7]. In addition, the composite z-score in test [8] was 1; in test [9] it was 1.06; in [10] it was 0.991; with Albumin (Bos taurus) it was 0.262; in test [12] it was 0.291; in test [13] it was -0.0907. Further, the composite z-score was found to be 0.673 in [14]; 2.52 in [15]; 0.871 in [16]; 1.12 in the test on Sam68 (KHDRBS1); 1.4 in [17]; 0.608 in test [18]. Also, the z-score in test [2] was -1.34. In addition, the composite Z-score in test [11] is -0.288 (inactive).
